# Rows were chosen to be rich in hits. Some 8.9% of all compounds tested hit in one or more screens of this group.
# HPGD block: blocks human HPGD enzyme activity. Potency, µM, inactives show at the top dose activity change, negative = inhibition, hits mostly inhibitors. 150,000 tested, 4.3% active. P15428. AID 894. purified HPGD, NADH fluorescence kinetic, PGE2 substrate; active = well fitted inhibition curve with a large enough effect, not every such curve was filed as active; inconclusive = small, poorly fitted or top-dose-only effect, or another doubt; inactive = no such curve, though single readings can be large or run the other way; also: potency is read from the fitted curve at half-maximal effect
# Target sequence (P15428 whole entry, looked up): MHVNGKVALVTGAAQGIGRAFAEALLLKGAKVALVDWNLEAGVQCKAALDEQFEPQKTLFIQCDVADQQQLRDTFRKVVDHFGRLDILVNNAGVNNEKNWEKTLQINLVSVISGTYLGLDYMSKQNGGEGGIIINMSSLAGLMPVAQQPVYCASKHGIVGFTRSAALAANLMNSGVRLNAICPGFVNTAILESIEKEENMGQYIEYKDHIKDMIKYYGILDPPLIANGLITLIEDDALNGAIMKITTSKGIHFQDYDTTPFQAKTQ
#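 NADH formation kinetics: reaction with 30 uM PGE2 and 1 mM NAD+ (final), 20 nM enzyme, Tris-HCl pH 8 with Tween 20, after 15 min compound preincubation at room temperature. Fluorescence change, last versus first of five reads.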
# NPSR antagonist: antagonists of human neuropeptide S receptor cAMP signaling | CHO-NPSR cells, cAMP TR-FRET, antagonist mode | Potency, µM (highest dose often 38.3 µM), for the others: at the highest dose activity change, negative = inhibition, hits mostly inhibitors | AID 1461 | Q6W5P4 | 220,000 tested, 1% active; also: potency is read from the fitted curve at half-maximal effect; nearly all actives have a fitted effect of over 50% in size
# IMPase Li inh: cell-permeable IMPase inhibitors with lithium potentiation. CHO-M1 cells, IP1 TR-FRET (IP-One), carbachol + lithium. Potency, µM (titrated, usually from 59.4 µM), for the others: top-dose activity, negative = IMPase inhibition, usual class: inhibitors. 210,000 tested, 0.35% active. AID 1457;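 also: IP1 builds up when IMPase is blocked and the TR-FRET signal falls; potency is read from the fitted curve at half-maximal effect; plate controls were basal vehicle for no effect and high inhibitor control for full effect; nearly all actives have a fitted effect of over 50% in size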
#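 Lithium-sensitised IP1 accumulation assay; M1-expressing CHO cells treated 30 min at 37C with compound. Competitive antibody detection by time-resolved FRET followed a 10 min room-temperature lysis step.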
# IMPase cell inh: cell-permeable inhibitors of inositol monophosphatase (IMPase); inhibition (IP1 accumulation), % at 46.1 µM; 120,000 tested, under 10 active; P97697; CHO-M1 cells, IP1 accumulation, HTRF TR-FRET ratio; AID 901; active = well fitted curve in the direction sought with a large enough effect in the signal ratio, not every such curve was filed as active; inconclusive = small, poorly fitted or top-dose-only effect, or a change in a side signal; inactive = no such curve, though single readings can be large or run the other way; the % refers to the signal ratio;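 also: cells stimulated with carbachol in lithium chloride buffer; plate controls were DMSO basal wells for no effect and reference inhibitor wells for full effect; higher means more IMPase inhibition seen as more IP1 and lower FRET ratio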
#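 Carbachol-driven Gq signalling in CHO-M1 cells (2000/well) generates IP1. Compounds that block IMPase raise IP1 and so reduce the FRET signal from Eu-anti-IP1 and d2-IP1 after a 10 min room-temperature lysis.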
# 12-hLO inh: blocks human 12-lipoxygenase activity; 150,000 tested, 0.12% active; P18054; Potency, µM (series often up to 57.1 µM), for inactives: top-dose activity change, negative = inhibition, actives largely listed as inhibitors; purified 12-hLO, xylenol orange hydroperoxide absorbance; also: potency is read from the fitted curve at half-maximal effect; nearly all actives have a fitted effect of over 55% in size
#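 Purified human 12hLO (150 nM), preincubated 15 min with compound, then 40 uM arachidonic acid for 30 min, room temperature, Hepes pH 7.0 with 0.01% Triton X-100. Hydroperoxide detected by ferrous iron/xylenol orange; 573/405 nm absorbance ratio gives reaction progress.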
# ALDH1A1 block: ALDH1A1 (human) enzyme inhibition; AID 1030; 220,000 tested, 7.3% active; Purified ALDH1A1, NADH fluorescence, propionaldehyde substrate; Potency, µM (highest dose often 75.3 µM), for the others: top-dose activity, negative = inhibition, actives largely listed as inhibitors; P00352; active = well fitted inhibition curve with a large enough effect, not every such curve was filed as active; inconclusive = small, poorly fitted or top-dose-only effect, or another doubt; inactive = no such curve, though single readings can be large or run the other way;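 also: potency is read from the fitted curve at half-maximal effect; plate controls were no enzyme wells and a reference inhibitor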
# Target sequence (P00352 whole entry, looked up): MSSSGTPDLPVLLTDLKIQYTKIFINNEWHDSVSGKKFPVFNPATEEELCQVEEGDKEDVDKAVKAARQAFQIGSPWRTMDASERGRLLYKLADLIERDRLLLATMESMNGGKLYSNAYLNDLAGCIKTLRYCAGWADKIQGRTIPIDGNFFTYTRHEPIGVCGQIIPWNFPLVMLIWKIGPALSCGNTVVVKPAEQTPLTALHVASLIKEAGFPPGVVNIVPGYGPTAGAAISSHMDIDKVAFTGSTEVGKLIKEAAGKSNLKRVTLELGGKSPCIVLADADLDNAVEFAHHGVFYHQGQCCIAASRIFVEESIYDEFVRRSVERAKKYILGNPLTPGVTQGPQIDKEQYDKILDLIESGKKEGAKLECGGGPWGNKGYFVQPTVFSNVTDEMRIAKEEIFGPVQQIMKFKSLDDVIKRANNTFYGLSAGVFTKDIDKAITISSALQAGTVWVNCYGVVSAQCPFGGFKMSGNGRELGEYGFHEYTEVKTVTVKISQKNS
# An asterisk follows results filed as active; ? = inconclusive; · = not tested or not shown; [ ] = dose if it differs, or a comment. Unless noted, calls follow the shape of the dose curve; as a rule, active = well fitted curve in the direction sought with a large enough effect; inconclusive = small, poorly fitted or top-dose-only effect, or another doubt; inactive = no such curve, though single readings can be large; an effect the other way counts as inactive or inconclusive. Unless noted, % is scaled to controls: 0 for no effect and ±100 for the full control effect.
SMILES,HPGD block,NPSR antagonist,IMPase Li inh,IMPase cell inh,12-hLO inh,ALDH1A1 block
C=CCn1c(SCC(N)=O)nc(C)cc1=O,0%,12%[46.1 µM],4%[38.3 µM],2,-9%,?
CCOC(=O)c1c(N2C(=O)C3C4C=CC(C4)C3C2=O)sc2c1CCC(C)C2 (stereo not drawn),-3%,-28%,2%,0,-6%,?
COc1ccc(C(CC(=O)NCc2ccco2)c2ccc(F)cc2)cc1 (stereo not drawn),16µM*,-26%[46.1 µM],4%[38.3 µM],5,-4%,1%
C/C(=N\NS(=O)(=O)c1ccc([N+](=O)[O-])cc1)c1ccc(NC(=O)c2ccco2)cc1,·,-28%,0%,·,·,25µM*
Cc1cc(NS(=O)(=O)c2ccc(NC(=O)CCc3ccccc3)cc2)no1,-17%,2%[46.1 µM],9%[38.3 µM],-8,-2%,-15%
Nc1ccc(C23CC4CC(CC(CO)(C4)C2)C3)cc1,-9%,7%[46.1 µM],-28%[38.3 µM],9,-6%,11µM*
COc1ccc(NC(=S)Nc2ccc(OC(F)F)cc2)cn1,·,-5%,4%,·,·,1%
CC(C)Cn1cnc2c(c1=N)C(c1ccccc1)C1=C(CC(C)(C)CC1=O)O2 (stereo not drawn),·,1%,·,·,·,·
O=S(=O)(Nc1ccc(O)c(CN2CCCCC2)c1)c1ccccc1,-1%,-29%[46.1 µM],5%[38.3 µM],-6,-8%,-5%
CCn1c(C)cc(C=C2C(=O)c3ccccc3C2=O)c1C,·,-33%,7%,·,·,11µM*
CCn1c(C(=O)N2CCc3ccccc3C2)cc2oc3ccccc3c21,?,-30%[46.1 µM],31%[38.3 µM],-6,-8%,?
Cc1noc(NS(=O)(=O)c2ccc(NC(=O)CS(=O)(=O)c3ccccc3)cc2)c1C,-5%,-17%[46.1 µM],25%[38.3 µM],-5,0%,-2%
Cn1c(-c2cccc([N+](=O)[O-])c2)cnc1NCc1cccc([N+](=O)[O-])c1,·,40%,34%,·,·,4.7µM*
COc1ccc(/C=C2\N=C3CCCCCN3C2=O)cc1,·,3%,9%,·,·,?
CC1=CC(=O)C(C(C)C)=C/C1=N/OC(=O)c1cccc([N+](=O)[O-])c1,?,?,36%[38.3 µM],6,12%,?
O=C(CNc1ccc(Br)cc1)c1ccccc1,-17%,8%[46.1 µM],-16%[38.3 µM],2,-6%,20µM*
O=C(CSc1nc2[nH]ncc2c(=O)n1-c1ccccc1Cl)N1CCCC1,·,21%,4%,·,·,32µM*
O=C(O)c1cc(N2C(=O)C3CCCCC3C2=O)ccc1NCc1cccnc1 (stereo not drawn),·,-13%,-1%,·,·,-48%
COc1ccc(-c2cc(-c3ccc(OC)cc3)c(C#N)c(SC)n2)cc1,?,13µM*,11µM*,-9,3%,?
Cc1ccc(S(=O)(=O)NCc2ccc(C(=O)N3CCCC3)cc2)cc1,20µM*,13%,-2%,·,-5%,?
Cc1ccc2c(c1)nnn2C1CCN(C(=O)NC23CC4CC(CC(C4)C2)C3)CC1,-3%,16%[46.1 µM],2%,1,0%,18%
Cc1ccccc1OCC(=O)N/N=C/c1ccc(Sc2nc3ccccc3s2)o1,-18%,-12%[46.1 µM],1%[38.3 µM],12,-2%,-5%
COc1ccccc1NC(=O)C(C)Nc1ccc(C)c(Cl)c1 (stereo not drawn),·,-9%,9%,·,·,2%
CCOC(=O)c1c(NC(=O)CSc2nnc(-c3ccco3)o2)sc(C(C)=O)c1C,16µM*,0%[46.1 µM],-20%[38.3 µM],?,-3%,-11%
CC(C(=O)Nc1ccccn1)N1C(=O)C2C3C=CC(C3)C2C1=O (stereo not drawn),·,1%[46.1 µM],·,0,-4%,25µM*
SMILES,HPGD block,NPSR antagonist,IMPase Li inh,IMPase cell inh,12-hLO inh,ALDH1A1 block
O=S(=O)(Nc1ccc(N=Nc2ccccc2)cc1)c1ccccc1,?,-49%,6%,0,-14%,9%
O=C(/C=C/c1ccccc1)N/C(=C/c1ccccc1)C(=O)Nc1ccc(C(=O)O)cc1,-2%,2%,-3%,2,-1%,1%
CC(C)(C)NC(=S)NNC(=O)c1cccc(Br)c1,·,-36%,3%,·,·,11µM*
O=[N+]([O-])c1cnc2ccccc2c1,-1%,1%,-10%,·,-3%,10µM*
O=C(CSc1nccc(=O)[nH]1)N1N=C2/C(=C/c3ccco3)CCCC2C1c1ccco1 (stereo not drawn),·,-28%,9%,·,·,14µM*
CC(C)c1ccc(S(=O)(=O)N2CCN(C(=S)NCc3ccco3)CC2)cc1,28µM*,-25%,-10%,·,-13%,-2%
COc1ccc(OC)c(N=CC2=C(O)CC(C)(C)CC2=O)c1,-20%,-17%[46.1 µM],18%[38.3 µM],-4,-5%,13µM*
C=C(C)CSC1=C(C#N)C(c2ccccc2)CC(=O)N1 (stereo not drawn),25µM*,·,·,·,-3%,6.3µM*
Fc1ccc(NC(=S)NC2CCN(Cc3ccccc3)CC2)cc1,·,7%,1%,·,·,14µM*
Cc1cc(/C=C2\SC(=Nc3ccc(F)cc3)NC2=O)c(C)n1-c1ccc(S(N)(=O)=O)cc1,-10%,10µM*,32%[38.3 µM],0,-30%,?
Cc1nc(NC(=O)c2ccco2)sc1-c1csc(Nc2ccc(Cl)cc2)n1,-13%,-8%[46.1 µM],5%[38.3 µM],4,-7%,-5%
Cc1cc(C)nc(-n2ncc3c2CC(c2ccc(F)cc2)CC3=O)n1 (stereo not drawn),·,5%,4%,·,·,-5%
COc1ccc(NC2=C(Cl)C(=O)N(CCc3ccccc3)C2=O)c(OC)c1,16µM*,-12%,11%,·,-3%,?
Cc1[nH]c2ccccc2c1SCc1ccccc1,·,?,13%,·,·,0%
Nc1nnc(SCC(=O)N2CCc3ccccc32)n1-c1ccccc1,-10%,-14%[46.1 µM],5%,-3,9%,-3%
CCN(CC(=O)Nc1ccc2c(c1)CCC2)Cc1nc2ccccc2c(=O)[nH]1,-24%,-4%[46.1 µM],13%,0,-2%,14µM*
COc1ccccc1NC(=O)CCC(=O)c1ccc(-c2ccccc2)cc1,18µM*,-21%,-1%,·,-3%,-7%
C=CCc1c(C)nc(SC)nc1Nc1ccc(C(C)=O)cc1,-30%,-25%[46.1 µM],5%[38.3 µM],0,-9%,8.9µM*
CCCCNC(=O)C1CCC(CNc2c(N3CCC(C)CC3)c(=O)c2=O)CC1 (stereo not drawn),·,7%,·,·,·,·
O=C(NC1(O)C(=O)c2ccccc2C1=O)c1ccccc1,-4%,6%[46.1 µM],23%[38.3 µM],4,-26%,1.4µM*
CN(C1CCCCC1)S(=O)(=O)c1ccc(NC(=O)Cn2nc(-c3ccc(F)cc3)ccc2=O)cc1,-15%,-26%,-12%,·,0%,13%
COc1ccc(CC(=O)NNc2ncnc3c2cnn3Cc2ccccc2)cc1OC,·,-25%,·,·,·,10µM*
CCN(c1ccccc1)S(=O)(=O)c1ccc(NC(=S)NC(=O)c2cccs2)cc1,-21%,?,29%[38.3 µM],20,25µM*,6.3µM*

# Source: PubChem BioAssay
